Compound activity (PubChem)
LASV entry inh = inhibitors of Lassa virus binding or cell entry; actives 1.2% (n = 300,000); Lassa virus pseudotype entry inhibition, cell reporter; Potency, µM (highest dose often 37.9 µM), inactives show at the highest dose activity change, negative = inhibition, hits mostly inhibitors; AID 540256; calls by dose curve; tested in HEK293 cells; also: potency is read from the fitted curve at half-maximal effect; % is scaled to controls: 0 for no effect and ±100 for the full control effect; nearly all actives have a fitted effect of over 50% in size
Pf growth 96h = P. falciparum growth inhibition at 96 hours; P. falciparum luciferase reporter growth, 96 h; Potency, µM (highest dose often 28.7 µM), for inactives: at the top dose activity change, negative = inhibition, actives largely listed as inhibitors; actives 6.9% (n = 320,000); AID 504834; also: potency is read from the fitted curve at half-maximal effect; % is scaled to controls: 0 for no effect and ±100 for the full control effect
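Delayed-death screen, second-generation endpoint: infected erythrocytes, 2% hematocrit, 0.05% parasitemia final; 96 hours at 37 C, 5% CO2; luciferase detection reagent; luminescence decrease equals reduced growth.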
Marburg entry inh = Marburg virus entry inhibition; Potency, µM (top dose mostly 37.8 µM), for inactives: top-dose activity change, negative = inhibition, actives largely listed as inhibitors; Marburg virus pseudotyped entry inhibition, cell reporter; actives 1.8% (n = 300,000); calls by dose curve; tested in HEK293 cells; also: potency is read from the fitted curve at half-maximal effect; % is scaled to controls: 0 for no effect and ±100 for the full control effect
Shiga toxin inh = blocks Shiga toxin action in Vero cells; Vero cells, Shiga toxin protein synthesis inhibition reporter; inhibition, % at 38.7 µM; actives 9.2% (n = 290,000); AID 2315; in the data active = inhibition mostly above about 28%, no sharp cut-off; inactive = mostly below about 43%; also: 0% is about no effect
Cycloheximide cs = counter-screen for Shiga toxin inhibitors: cycloheximide protein synthesis inhibition. actives 12% (n = 300,000). max response, %. AID 2314. cell reporter, cycloheximide protein synthesis inhibition counterscreen; in the data active = max response mostly above about 13%, no sharp cut-off; inactive = mostly below about 14%; also: read at 38.3 µM for the half of the compounds with a filed dose; 0% is about no effect
Pf growth 48h = inhibits P. falciparum growth in the first generation, 48 h; AID 504832; P. falciparum luciferase growth in erythrocytes, 48 h; Potency, µM (highest dose often 28.7 µM), for the others: top-dose activity change, negative = inhibition, hits mostly inhibitors; actives 5.9% (n = 310,000); also: potency is read from the fitted curve at half-maximal effect; % is scaled to controls: 0 for no effect and ±100 for the full control effect
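Luciferase-expressing parasites in RBCs, 2% Hct / 0.1% parasitemia final; RPMI 1640 + 0.5% Albumax; 37 C, 5% CO2, one generation; luminescence read-out, lower signal = inhibition.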
* marks the source's active call; other numbers are inactive results; i = inactive; ? = inconclusive; . = no result shown; + = active, no number; ! = not active in a repeat; [ ] = remark or other dose. Most compounds without a hit are left out; they make up all but 19% or so of the library. Unless noted, calls follow the shape of the dose curve; as a rule, active = well fitted inhibition curve with a large enough effect; inconclusive = small, poorly fitted or top-dose-only effect, or another doubt; inactive = no such curve, though single readings can be large or run the other way.

SMILES	LASV entry inh	Pf growth 96h	Marburg entry inh	Shiga toxin inh	Cycloheximide cs	Pf growth 48h
Cc1cc(Nc2ccc(Cl)cc2C)nc(-n2nc(C)cc2C)n1	-2%[46.1 µM]	.	.	.	.	.
O=C(/C=C/c1ccc(Cl)cc1Cl)NCc1ccncc1	-1%	12µM*	-6%	58	30*	?
CCC/C=N/NC(=O)c1cc(-c2ccccc2)nc2ccccc12	8%	?	14%	-12	-6	8%
COc1ccc2c(c1)C(c1ccc(C)cc1)CC(=O)O2 (centres undefined)	.	.	.	i	10	.
CCOc1ccc(C2C(C(=O)c3cccs3)=C(O)C(=O)N2Cc2cccnc2)cc1OC (centres undefined)	.	-6%	3%[46.1 µM]	60*	34*	14%
CC(C)Oc1ccc(C(CC(=O)O)NC(=O)Cc2ccccc2)cc1 (centres undefined)	.	6%	.	4	-2	-12%
COc1ccc(C2CC3(CC(C)(C)NC(=O)N3)Oc3cc(O)ccc32)cc1 (centres undefined)	11%	.	3%	-14	-3	?
CN(/N=C/c1cccnc1)c1cnn(-c2ccc(F)c(Cl)c2)c(=O)c1Cl	-2%	.	?	82	20*	0%
COc1ccc(N2Cc3ccccc3C2)cc1Cl	.	27%	.	87*	22*	?
c1ccc2c(NCCc3c[nH]c4ccccc34)c3ccccc3nc2c1	.	3.3µM*	.	24	-11	0.59µM*
Cc1cc(NS(=O)(=O)c2ccc(Br)s2)no1	?	.	-1%	.	.	.
Cc1nc2ccc(NC(=O)c3cccc(C(F)(F)F)c3)cc2o1	-16%	2%	4%	60	21*	10%
CCOC(=O)c1c(-c2ccccc2Cl)csc1NC(=O)CSc1nc(C)cc(=O)[nH]1	?	12µM*	8%	-10	-2	-24%
Cc1c(C(=O)NC(=S)Nc2cccnc2)cccc1[N+](=O)[O-]	.	15%	.	-15	-1	22%
CC(=O)Nc1ccccc1-c1nc2ccc(C(=O)N3CCN(c4cccc(C)c4)C(C)C3)cc2[nH]c1=O (centres undefined)	.	6.6µM*	.	-11	-4	.
COc1cc(OC)c(-c2nc3ccccc3s2)cc1OC	.	?	.	33*	24*	-12%
CCOc1ccc(-c2cc(CCCC(=O)Nc3cccc(OC)c3)no2)cc1	0.82µM*	-27%	?	-4	2	?
Cc1cccnc1Nc1nc(-c2ccc(O)cc2O)cs1	9%	14%	?	112*	39*	137%
COc1ccc(OC)c(C2C(C(=O)c3cccs3)=C(O)C(=O)N2c2cc(C)on2)c1 (centres undefined)	?	6%	-1%	90*	35*	23%
CCn1c(=O)cc(OCC(=O)Nc2ccc(C)c(F)c2)c2ccccc21	19%[46.1 µM]	.	-3%[46.1 µM]	.	.	.
CC(C)S(=O)(=O)c1csc(C(=O)NNC(=O)Nc2ccccc2)c1Cl	-4%	-6%	-9%	7	-3	32%
Cc1ccc(S(=O)(=O)c2nc(-c3ccccc3)oc2NCCCN2CCOCC2)cc1	-15%	-28%	2%	-7	-2	?
CS(=O)(=O)N(CC(O)Cn1c2ccccc2c2ccccc21)c1ccccc1 (centres undefined)	-13%	?	?	-19	-3	?
COc1ccc(CNC(=O)C(=O)NCCC2CCCCN2S(=O)(=O)c2ccccc2)cc1 (centres undefined)	?	?	?	.	.	12µM*
c1ccc(-n2nnnc2NCCc2c[nH]c3ccccc23)cc1	-18%	?	-5%	-24	-1	?
O=C(/C=C/c1ccc(F)cc1)N1CCN(c2ccccn2)CC1	4%	36%	19%	+	15	-4%
COCCn1c(SCC(=O)c2c[nH]c3ccccc23)nnc1-c1ccncc1	22%	?	-1%	-10	0	?
Cc1ccc(-c2nc(N(C)C3CCN(C)CC3)c3ccccc3n2)cc1	?	6.6µM*	?	-2	2	.
Clc1ccc([C@@H](OCCN2CCCCC2)c2ccccc2)cc1	.	3.2µM*	.	.	.	?
COc1ccc(CNc2ccc(C)c(C)c2)c(OC)c1OC	.	11%	.	33	24*	?
